# Data reported in PubChem BioAssay AID623911 (Vanderbilt High Throughput Screening Facility, 2012).
# Screen size: about 2,100 compounds; about 770 (37%) were called active. The list shows a part of the results. A number with no mark means an inactive call.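 Rule for the calls: active = by-eye trace score of 1 for enhancers or -1 for inhibitors, so actives lie on both sides (some results past the limit were not filed as active); inactive = score 0, or 3 fluorescent, or 4 baseline rise.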
# Target: G protein-activated inward rectifier potassium channel 2 (Homo sapiens) + G protein-activated inward rectifier potassium channel 1 (Homo sapiens) (UniProt P48051+P48549)
# Sequence (P48051 whole entry, looked up): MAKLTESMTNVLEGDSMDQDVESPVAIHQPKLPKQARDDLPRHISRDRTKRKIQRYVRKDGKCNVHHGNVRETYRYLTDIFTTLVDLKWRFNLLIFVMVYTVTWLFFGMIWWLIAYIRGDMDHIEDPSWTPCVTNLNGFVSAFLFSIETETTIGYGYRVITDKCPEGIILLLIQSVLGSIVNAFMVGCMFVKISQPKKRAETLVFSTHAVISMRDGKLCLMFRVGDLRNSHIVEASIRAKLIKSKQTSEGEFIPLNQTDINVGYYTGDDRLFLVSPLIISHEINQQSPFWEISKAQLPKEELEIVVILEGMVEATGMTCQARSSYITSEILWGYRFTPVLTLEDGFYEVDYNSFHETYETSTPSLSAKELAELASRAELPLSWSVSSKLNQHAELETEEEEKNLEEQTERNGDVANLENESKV
# Sequence (P48549 whole entry, looked up): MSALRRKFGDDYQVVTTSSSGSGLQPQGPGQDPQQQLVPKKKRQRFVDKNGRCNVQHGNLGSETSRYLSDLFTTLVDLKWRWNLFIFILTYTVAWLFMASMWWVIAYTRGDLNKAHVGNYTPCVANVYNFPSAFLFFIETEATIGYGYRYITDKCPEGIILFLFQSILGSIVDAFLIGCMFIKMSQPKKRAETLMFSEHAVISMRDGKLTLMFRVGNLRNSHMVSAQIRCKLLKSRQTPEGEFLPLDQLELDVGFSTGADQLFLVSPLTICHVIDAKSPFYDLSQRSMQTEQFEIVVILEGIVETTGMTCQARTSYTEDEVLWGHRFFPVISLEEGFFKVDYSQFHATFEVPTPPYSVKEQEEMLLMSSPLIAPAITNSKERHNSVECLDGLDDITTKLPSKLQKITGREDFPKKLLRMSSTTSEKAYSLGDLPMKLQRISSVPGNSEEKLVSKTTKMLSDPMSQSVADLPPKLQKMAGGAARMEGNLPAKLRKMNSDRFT
# Assay: GIRK1/2 thallium flux modulators, retest, confirmation, cell-based, HEK293 rmGlu8/hGIRK1/2, FluoZin-2 (AID 623911)
# Settings: HEK293 rmGlu8/hGIRK1/2, thallium flux FluoZin-2; actives lie on both sides; glutamate co-added at its EC20 level
row,SMILES,manual score
1,Cc1ccc(NC(=O)COC(=O)/C=C/c2ccco2)cc1S(=O)(=O)N(C)C,1 (active)
2,Nc1nnc(C(=O)c2ccccc2N)s1,0
3,COc1cc(C(=S)N2CCCC2)cc(OC)c1OS(=O)(=O)c1ccc(NC(C)=O)cc1,0
4,CC1CCCC(n2c(=S)[nH]c3ccccc3c2=O)C1C (centres undefined),3
5,O=C1OCCC1Sc1nc2cc(Cl)ccc2n1Cc1ccccc1 (centres undefined),0
6,Clc1ccc(Cc2ccc(SCc3ccccc3)nn2)c(Cl)c1,0
7,CCOc1ccc(-c2nnc(NC(=O)c3ccc(OCC(C)C)c(OC)c3)o2)cc1,1 (active)
8,Cc1cc([N+](=O)[O-])ccc1NC(=S)NC(=O)Cc1ccccc1,0
9,Cc1cc(NC(=O)COc2ccc(Cl)cc2Cl)n(-c2ccccc2)n1,1 (active)
10,CCN(C(=O)CSc1nc2ccccc2n1CCc1ccccc1)C1CCS(=O)(=O)C1 (centres undefined),0
11,NS(=O)(=O)c1ccc(S(=O)(=O)N2CCCC2)cc1,0
12,CCOC(=O)C1=NNC(C(=O)c2ccc(OC)cc2)C1c1ccccc1 (centres undefined),0
13,Cc1cccc(C(=O)NC(=S)NNC(=O)c2ccccc2Cl)c1,1 (active)
14,O=C(c1csc2c1CCCC2)N1CCN(c2ccc(F)cc2)CC1,-1 (active)
15,C/C(CC(C)(C)C1CCCCC1)=N\NC(N)=S,0
16,COc1cccc2sc(Nc3nnc(-c4cccs4)o3)nc12,1 (active)
17,COc1ccc(C(=O)C2C(c3ccc(-c4ccccc4[N+](=O)[O-])o3)NC(=O)NC2(O)C(F)(F)F)cc1 (centres undefined),-1 (active)
18,CCCCn1c(SCC(N)=O)nc2c(sc3ccccc32)c1=O,0
19,CC(C)(C)C1CCc2[nH]nc(C(=O)O)c2C1 (centres undefined),0.5
20,COc1ccc(C(=O)NC(=S)NCCO)cc1Br,1 (active)
21,O=C(Cn1c(=O)[nH]c2ccsc2c1=O)NC1CCCCCC1,0
22,CCn1c(SCC(=O)Nc2oc(-c3ccccc3)c(-c3ccccc3)c2C#N)nnc1-c1ccco1,0
23,Cc1ccccc1-n1nnc2c(=O)oc3ccccc3c21,0

row,SMILES,manual score
1,CCOC(=O)C(CCCCOc1cccc(CC)c1)C(=O)OCC,0
2,CCCOc1nc2c(c(=O)n(C)c(=O)n2C)n1Cc1cccc2ccccc12,-0.5
3,CN(C(=S)NC(=O)CCCOc1ccc(Cl)cc1Cl)c1ccccc1,0
4,CCC(C)(C)NC(=O)C(c1ccc(F)cc1)N(Cc1ccco1)C(=O)c1cnccn1 (centres undefined),0
5,CCCCn1c(=N)n(CC(O)COc2cccc(C)c2)c2ccccc21 (centres undefined),-1 (active)
6,Cc1ccc(NC(=S)Nc2ccc(Cl)c(Cl)c2)c(OC(F)F)c1,1 (active)
7,O=C(CSCc1ccc(Br)cc1)N=Nc1c(O)[nH]c2ccccc12,0
8,Cc1ccc(/C=N/NC(=S)N2CCOCC2)cc1,1 (active)
9,Cc1sc2nc(CN3CCCC3)nc(N3CCN(S(=O)(=O)c4cccs4)CC3)c2c1C,-1 (active)
10,CSc1nc(-c2ccccc2)[nH]c(=S)c1C(C)=O,1 (active)
11,CCOc1ccccc1N1CCN(S(=O)(=O)c2cccs2)CC1,0
12,COC(=O)c1c(NS(=O)(=O)c2ccc(C)cc2)sc2c1CCC(C)C2 (centres undefined),0
13,CCCSc1nc2sc3c(c2c(=O)[nH]1)CCN(Cc1ccccc1)C3,3
14,C/C(=N\NC(N)=S)c1ccc(Cl)s1,0
15,CCOC(=O)C(CC)n1cnc2c(nnn2-c2ccc(OC)cc2)c1=O (centres undefined),0
16,O=C1NC(=O)/C(=C\c2ccccc2Oc2ccc(F)c(F)c2)S1,0
17,CCCCc1cc(=O)oc2cc(C)cc(O)c12,-1 (active)
18,CCCCOC(=O)c1ccc(NC(=S)NC(=O)c2c(Br)c(C)nn2C)cc1,0
19,Cc1cccc(C(=O)NC(=S)Nc2ccccc2C(F)(F)F)c1,0
20,O=C(NC(=S)Nc1ccccn1)c1cc(-c2ccccc2)nc2ccccc12,0.5
21,CN(C)CCNC(=O)c1ccc2c(c1)N(Cc1ccc(F)cc1)CCS2,-1 (active)
22,Cc1cc(C)c(NC(=O)/C(=C/c2ccco2)c2ccccc2)c(C)c1,0
23,COc1ccc(NC(=O)NC(C)c2ccncc2)cc1OC (centres undefined),0

row,SMILES,manual score
1,O=C(NC(=S)Nc1ccc(N2CCCCC2)c(Cl)c1)c1cccs1,0
2,CC(C)n1c(=S)[nH]c2ccccc2c1=O,1 (active)
3,c1ccc2c(Nc3nnc(-c4ccncc4)s3)cccc2c1,0
4,C=C(C)C1CC=C(C)/C(=N/NC(=S)Nc2ccccc2)C1 (centres undefined),0
5,COCCNC(=O)CN1C(=O)CSc2ncccc21,1 (active)
6,CC(C)CC(=O)Nc1cccc2c1C(=O)N(c1ccccc1)C2=O,-0.5
7,COc1ccccc1/C=C/C=N\N1CCN(Cc2ccccc2Cl)CC1,0
8,CCC(C)c1ccc(NC(=S)Nc2ccc(OC)c(OC)c2)cc1 (centres undefined),1 (active)
9,COc1ccc(C(CCNCc2ccccc2F)c2ccc(F)cc2)cc1 (centres undefined),-1 (active)
10,CCN(CC)C(=O)CN(c1ccc2c(c1)OCO2)S(C)(=O)=O,0
11,COc1ccc(Cn2nnnc2C(c2ccc(F)cc2)N2CCN(C3CCCC3)CC2)cc1 (centres undefined),-1 (active)
12,Cn1c(N2CCCC2)nc2c1c(=O)n(Cc1ccc(Cl)cc1)c(=O)n2C,-0.5
13,CC(C)(C)C(=O)/C=c1\[nH]c(=O)/c(=C\c2ccc(F)cc2)s1,0
14,FC(F)(F)c1cnc(NNC(=S)Nc2ccccc2Cl)c(Cl)c1,1 (active)
15,COc1cccc(C(=O)NC(=S)Nc2ccc([N+](=O)[O-])cc2C)c1,0
16,Fc1ccc(/C=N/NC(=S)Nc2ccc(Cl)cc2)cc1F,0
17,O=C(NC(=S)Nc1ccccc1Cl)c1csnn1,1 (active)
18,CCOC(=O)c1ccc(NC(=O)Nc2ccc(OC)c(OC)c2)cc1,0.5
19,O=C1N=C(c2ccccc2)S/C1=C\c1cccs1,0
20,COc1cc(C)nc(N(Cc2ccccc2)S(=O)(=O)c2ccccc2)n1,-1 (active)
21,Cc1ccc(-n2nnnc2-c2nc3ccccc3s2)cc1,0
22,CCN(CC)S(=O)(=O)c1cc(NC(=O)Cn2cnc3ccccc3c2=O)ccc1C,1 (active)
23,Cc1cnc(NC(=O)CSc2nc3ccccc3c(=O)[nH]2)s1,0
